# Changes are numbered by the printed parent chain.
# Key:
# Assay in all cases: PBM; 200 nM protein, PBS
# Settings in all cases: dsDNA, one strand shown
# HOXC10 [1] = molecular target: HOXC10 (Homo sapiens, UniProt Q9NYD6 254-340)
# HOXC10 [2] = molecular target: HOXC10 (Homo sapiens, UniProt Q9NYD6 254-340, K271E)
# PITX2 = PITX2 (Homo sapiens, UniProt Q99697 72-157)
# HOXD13 [3] = molecular target: HOXD13 (Homo sapiens, UniProt P35453 263-343, T313R)
# HOXD13 [4] = molecular target: HOXD13 (Homo sapiens, UniProt P35453 263-343)
# HOXD13 (Homo sapiens, UniProt P35453 263-343), sequence (P35453 263-343): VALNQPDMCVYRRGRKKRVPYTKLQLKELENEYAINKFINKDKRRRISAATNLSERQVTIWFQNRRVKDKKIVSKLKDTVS
# HOXD13 [5] = molecular target: HOXD13 (Homo sapiens, UniProt P35453 263-343, T313A)
# HOXD13 (Homo sapiens, UniProt P35453 263-343, T313A), sequence (P35453 263-343 T313A): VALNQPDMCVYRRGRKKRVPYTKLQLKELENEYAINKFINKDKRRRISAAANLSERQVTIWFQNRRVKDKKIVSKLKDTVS
# NKX2-6 [6] = molecular target: T1, NKX2-6 (Homo sapiens, UniProt A6NCS4 118-204)
# T1 sequence: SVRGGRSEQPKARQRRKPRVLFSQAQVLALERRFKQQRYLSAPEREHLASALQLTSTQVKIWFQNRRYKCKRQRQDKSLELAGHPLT
# NKX2-6 [7] = molecular target: T2, NKX2-6 (Homo sapiens, UniProt A6NCS4 118-204, F151L)
# T2 sequence: T1 sequence with F34L
# HOXC9 = HOXC9 (Homo sapiens, UniProt P31274 178-260, R222W)
# HOXC9, sequence (P31274 178-260 R222W): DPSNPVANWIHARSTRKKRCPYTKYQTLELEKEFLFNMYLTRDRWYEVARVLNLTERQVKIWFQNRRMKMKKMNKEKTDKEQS
# HOXC10 (Homo sapiens, UniProt Q9NYD6 254-340, K271E), sequence (Q9NYD6 254-340 K271E): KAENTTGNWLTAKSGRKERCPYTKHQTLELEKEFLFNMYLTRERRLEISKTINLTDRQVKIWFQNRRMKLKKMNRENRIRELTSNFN
# HOXC10 (Homo sapiens, UniProt Q9NYD6 254-340), sequence (Q9NYD6 254-340): as the sequence (Q9NYD6 254-340 K271E) above, with E18K counted along it
# HOXD13 (Homo sapiens, UniProt P35453 263-343, T313R), sequence (P35453 263-343 T313R): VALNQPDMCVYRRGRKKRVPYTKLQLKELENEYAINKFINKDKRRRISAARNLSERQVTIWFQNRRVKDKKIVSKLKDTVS
sequence,measurement,setting,value
CCGAAGGA,binding signal,HOXC10 [1],"10 upbm affinity estimate (log intensity, higher = more binding, comparable within an allelic series)"
same,binding signal,HOXC10 [2],"9.98 upbm affinity estimate (log intensity, higher = more binding, comparable within an allelic series)"
ATAGATGA,binding signal,HOXC10 [1],"10.8 upbm affinity estimate (log intensity, higher = more binding, comparable within an allelic series)"
same,binding signal,HOXC10 [2],"10.8 upbm affinity estimate (log intensity, higher = more binding, comparable within an allelic series)"
CTAGCCAG,binding signal,HOXC10 [1],"10.1 upbm affinity estimate (log intensity, higher = more binding, comparable within an allelic series)"
same,binding signal,HOXC10 [2],"10.1 upbm affinity estimate (log intensity, higher = more binding, comparable within an allelic series)"
AGCTTCTG,binding signal,HOXC10 [1],"10.1 upbm affinity estimate (log intensity, higher = more binding, comparable within an allelic series)"
same,binding signal,HOXC10 [2],"10 upbm affinity estimate (log intensity, higher = more binding, comparable within an allelic series)"
ATAAAAAG,binding signal,HOXC10 [1],"12.1 upbm affinity estimate (log intensity, higher = more binding, comparable within an allelic series)"
same,binding signal,HOXC10 [2],"11.5 upbm affinity estimate (log intensity, higher = more binding, comparable within an allelic series)"
GGTCCGCA,binding signal,HOXC10 [1],"10 upbm affinity estimate (log intensity, higher = more binding, comparable within an allelic series)"
same,binding signal,HOXC10 [2],"10 upbm affinity estimate (log intensity, higher = more binding, comparable within an allelic series)"
ATGTCATA,binding signal,HOXC10 [1],"11.1 upbm affinity estimate (log intensity, higher = more binding, comparable within an allelic series)"
same,binding signal,HOXC10 [2],"11.1 upbm affinity estimate (log intensity, higher = more binding, comparable within an allelic series)"
ATCATACA,binding signal,HOXC10 [1],"10.9 upbm affinity estimate (log intensity, higher = more binding, comparable within an allelic series)"
same,binding signal,HOXC10 [2],"10.8 upbm affinity estimate (log intensity, higher = more binding, comparable within an allelic series)"
AATCATCA,binding signal,HOXC10 [1],"10.9 upbm affinity estimate (log intensity, higher = more binding, comparable within an allelic series)"
same,binding signal,HOXC10 [2],"10.9 upbm affinity estimate (log intensity, higher = more binding, comparable within an allelic series)"
ACATAAGT,binding signal,HOXC10 [1],"10.9 upbm affinity estimate (log intensity, higher = more binding, comparable within an allelic series)"
same,binding signal,PITX2,"9.71 upbm affinity estimate (log intensity, higher = more binding, comparable within an allelic series)"
same,binding signal,HOXC10 [2],"10.8 upbm affinity estimate (log intensity, higher = more binding, comparable within an allelic series)"
CGGCCCCG,binding signal,HOXC10 [1],"10.2 upbm affinity estimate (log intensity, higher = more binding, comparable within an allelic series)"
same,binding signal,HOXC10 [2],"10.1 upbm affinity estimate (log intensity, higher = more binding, comparable within an allelic series)"
GCATATAA,binding signal,HOXC10 [1],"11.4 upbm affinity estimate (log intensity, higher = more binding, comparable within an allelic series)"
same,binding signal,HOXC10 [2],"11.2 upbm affinity estimate (log intensity, higher = more binding, comparable within an allelic series)"
AGGGCCAG,binding signal,HOXC10 [1],"9.98 upbm affinity estimate (log intensity, higher = more binding, comparable within an allelic series)"
same,binding signal,HOXC10 [2],"10 upbm affinity estimate (log intensity, higher = more binding, comparable within an allelic series)"
CCCGTAAA,binding signal,HOXC10 [1],"11.3 upbm affinity estimate (log intensity, higher = more binding, comparable within an allelic series)"
same,binding signal,HOXD13 [3],"10.6 upbm affinity estimate (log intensity, higher = more binding, comparable within an allelic series)"
same,binding signal,HOXD13 [4],"11.9 upbm affinity estimate (log intensity, higher = more binding, comparable within an allelic series)"
same,binding signal,HOXD13 [5],"11.6 upbm affinity estimate (log intensity, higher = more binding, comparable within an allelic series)"
AGATAATG,binding signal,HOXC10 [1],"11.3 upbm affinity estimate (log intensity, higher = more binding, comparable within an allelic series)"
same,binding signal,HOXC10 [2],"11.2 upbm affinity estimate (log intensity, higher = more binding, comparable within an allelic series)"
CGAGGAGC,binding signal,HOXC10 [1],"9.97 upbm affinity estimate (log intensity, higher = more binding, comparable within an allelic series)"
same,binding signal,HOXC10 [2],"9.97 upbm affinity estimate (log intensity, higher = more binding, comparable within an allelic series)"
CTCGGGAA,binding signal,HOXC10 [1],"10.1 upbm affinity estimate (log intensity, higher = more binding, comparable within an allelic series)"
same,binding signal,HOXC10 [2],"10 upbm affinity estimate (log intensity, higher = more binding, comparable within an allelic series)"
CGCTGGGC,binding signal,HOXC10 [1],"10 upbm affinity estimate (log intensity, higher = more binding, comparable within an allelic series)"
same,binding signal,NKX2-6 [6],"9.13 upbm affinity estimate (log intensity, higher = more binding, comparable within an allelic series)"
same,binding signal,HOXC10 [2],"9.98 upbm affinity estimate (log intensity, higher = more binding, comparable within an allelic series)"
same,binding signal,NKX2-6 [7],"9.22 upbm affinity estimate (log intensity, higher = more binding, comparable within an allelic series)"
ATACTATA,binding signal,HOXC10 [1],"11.1 upbm affinity estimate (log intensity, higher = more binding, comparable within an allelic series)"
same,binding signal,HOXC10 [2],"11 upbm affinity estimate (log intensity, higher = more binding, comparable within an allelic series)"
ACGCTGGA,binding signal,HOXC10 [1],"9.94 upbm affinity estimate (log intensity, higher = more binding, comparable within an allelic series)"
same,binding signal,HOXC10 [2],"10.1 upbm affinity estimate (log intensity, higher = more binding, comparable within an allelic series)"
GTCCCGCA,binding signal,HOXC10 [1],"10.1 upbm affinity estimate (log intensity, higher = more binding, comparable within an allelic series)"
same,binding signal,NKX2-6 [6],"9.41 upbm affinity estimate (log intensity, higher = more binding, comparable within an allelic series)"
same,binding signal,HOXC10 [2],"10.1 upbm affinity estimate (log intensity, higher = more binding, comparable within an allelic series)"
same,binding signal,NKX2-6 [7],"9.36 upbm affinity estimate (log intensity, higher = more binding, comparable within an allelic series)"
CGCCGGCC,binding signal,HOXC10 [1],"9.95 upbm affinity estimate (log intensity, higher = more binding, comparable within an allelic series)"
same,binding signal,HOXC10 [2],"9.99 upbm affinity estimate (log intensity, higher = more binding, comparable within an allelic series)"
CTCAGGAA,binding signal,HOXC10 [1],"10.1 upbm affinity estimate (log intensity, higher = more binding, comparable within an allelic series)"
same,binding signal,HOXC10 [2],"10 upbm affinity estimate (log intensity, higher = more binding, comparable within an allelic series)"
CAGAGGGA,binding signal,HOXC10 [1],"10.1 upbm affinity estimate (log intensity, higher = more binding, comparable within an allelic series)"
same,binding signal,HOXC10 [2],"10.1 upbm affinity estimate (log intensity, higher = more binding, comparable within an allelic series)"
AGCAGGGC,binding signal,HOXC10 [1],"10.1 upbm affinity estimate (log intensity, higher = more binding, comparable within an allelic series)"
same,binding signal,HOXC10 [2],"10.1 upbm affinity estimate (log intensity, higher = more binding, comparable within an allelic series)"
GGCGCAAA,binding signal,HOXC10 [1],"10.1 upbm affinity estimate (log intensity, higher = more binding, comparable within an allelic series)"
same,binding signal,HOXC10 [2],"10.1 upbm affinity estimate (log intensity, higher = more binding, comparable within an allelic series)"
GGGCTACC,binding signal,HOXC10 [1],"10 upbm affinity estimate (log intensity, higher = more binding, comparable within an allelic series)"
same,binding signal,HOXC10 [2],"10.1 upbm affinity estimate (log intensity, higher = more binding, comparable within an allelic series)"
ACGAAGCT,binding signal,HOXC10 [1],"10 upbm affinity estimate (log intensity, higher = more binding, comparable within an allelic series)"
same,binding signal,HOXC10 [2],"10.1 upbm affinity estimate (log intensity, higher = more binding, comparable within an allelic series)"
CGTGAATA,binding signal,HOXC10 [1],"10.7 upbm affinity estimate (log intensity, higher = more binding, comparable within an allelic series)"
same,binding signal,HOXC10 [2],"10.7 upbm affinity estimate (log intensity, higher = more binding, comparable within an allelic series)"
AGCTCTGC,binding signal,HOXC10 [1],"9.99 upbm affinity estimate (log intensity, higher = more binding, comparable within an allelic series)"
same,binding signal,HOXC10 [2],"9.97 upbm affinity estimate (log intensity, higher = more binding, comparable within an allelic series)"
AACCTGCC,binding signal,HOXC10 [1],"10.1 upbm affinity estimate (log intensity, higher = more binding, comparable within an allelic series)"
same,binding signal,PITX2,"7.89 upbm affinity estimate (log intensity, higher = more binding, comparable within an allelic series)"
same,binding signal,HOXC10 [2],"10.1 upbm affinity estimate (log intensity, higher = more binding, comparable within an allelic series)"
AATAATAG,binding signal,HOXC10 [1],"11.5 upbm affinity estimate (log intensity, higher = more binding, comparable within an allelic series)"
same,binding signal,HOXC10 [2],"11.2 upbm affinity estimate (log intensity, higher = more binding, comparable within an allelic series)"
ATTACAGG,binding signal,HOXC10 [1],"11.1 upbm affinity estimate (log intensity, higher = more binding, comparable within an allelic series)"
same,binding signal,HOXC10 [2],"10.9 upbm affinity estimate (log intensity, higher = more binding, comparable within an allelic series)"
CGCCCCGA,binding signal,HOXC10 [1],"10.1 upbm affinity estimate (log intensity, higher = more binding, comparable within an allelic series)"
same,binding signal,HOXC10 [2],"9.97 upbm affinity estimate (log intensity, higher = more binding, comparable within an allelic series)"
CCGGTGAC,binding signal,HOXC10 [1],"10 upbm affinity estimate (log intensity, higher = more binding, comparable within an allelic series)"
same,binding signal,HOXC10 [2],"10 upbm affinity estimate (log intensity, higher = more binding, comparable within an allelic series)"
ATAAAAAT,binding signal,HOXC10 [1],"12.2 upbm affinity estimate (log intensity, higher = more binding, comparable within an allelic series)"
same,binding signal,HOXD13 [3],"10.7 upbm affinity estimate (log intensity, higher = more binding, comparable within an allelic series)"
same,binding signal,HOXC10 [2],"11.7 upbm affinity estimate (log intensity, higher = more binding, comparable within an allelic series)"
same,binding signal,HOXC9,"11.2 upbm affinity estimate (log intensity, higher = more binding, comparable within an allelic series)"
AGCTGGGC,binding signal,HOXC10 [1],"10 upbm affinity estimate (log intensity, higher = more binding, comparable within an allelic series)"
same,binding signal,HOXC10 [2],"10 upbm affinity estimate (log intensity, higher = more binding, comparable within an allelic series)"
AAATAAAA,binding signal,HOXC10 [1],"11.9 upbm affinity estimate (log intensity, higher = more binding, comparable within an allelic series)"
same,binding signal,HOXC10 [2],"11.1 upbm affinity estimate (log intensity, higher = more binding, comparable within an allelic series)"
GCGAGTCC,binding signal,HOXC10 [1],"10.1 upbm affinity estimate (log intensity, higher = more binding, comparable within an allelic series)"
same,binding signal,HOXC10 [2],"10.1 upbm affinity estimate (log intensity, higher = more binding, comparable within an allelic series)"
GGGGCTAC,binding signal,HOXC10 [1],"10.1 upbm affinity estimate (log intensity, higher = more binding, comparable within an allelic series)"
same,binding signal,HOXC10 [2],"10.1 upbm affinity estimate (log intensity, higher = more binding, comparable within an allelic series)"
GCCTAATA,binding signal,HOXC10 [1],"11 upbm affinity estimate (log intensity, higher = more binding, comparable within an allelic series)"
same,binding signal,HOXC10 [2],"10.9 upbm affinity estimate (log intensity, higher = more binding, comparable within an allelic series)"
CCCGGGCG,binding signal,HOXC10 [1],"10.1 upbm affinity estimate (log intensity, higher = more binding, comparable within an allelic series)"
same,binding signal,HOXC10 [2],"10.1 upbm affinity estimate (log intensity, higher = more binding, comparable within an allelic series)"
GACGATTA,binding signal,HOXC10 [1],"11.2 upbm affinity estimate (log intensity, higher = more binding, comparable within an allelic series)"
same,binding signal,HOXC10 [2],"11.1 upbm affinity estimate (log intensity, higher = more binding, comparable within an allelic series)"
AGGAGTGG,binding signal,HOXC10 [1],"9.97 upbm affinity estimate (log intensity, higher = more binding, comparable within an allelic series)"
same,binding signal,HOXC10 [2],"9.99 upbm affinity estimate (log intensity, higher = more binding, comparable within an allelic series)"

# Source: publication PMC11006913
